Source: PubChem BioAssay (National Center for Advancing Translational Sciences (NCATS))
CRE Fsk mod = Cell signaling CRE-BLA (Fsk stim); Potency, µM (titrated, usually from 38.2 µM), without a hit: at the highest dose activity change, negative = inhibition, usual class: activators; CHO CRE-bla reporter (cAMP response element driving beta-lactamase), forskolin EC10, beta-lactamase ratio; hit rate 2.5% among 71,000; active = well fitted activation curve with a large enough effect in the signal ratio, with a control signal flat, not every such curve was filed as active; inconclusive = small, poorly fitted or top-dose-only effect, or effect the other way, or a change in a side signal; the % refers to the signal ratio; also: potency is read from the fitted curve at half-maximal effect; % of control where 0% means no effect
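qHTS titration format; CRE-bla CHO reporter; stimulus EC10 NKH 477, a water-soluble forskolin. Read: CCF4 460/530 nm ratio. Potency expressed as AC50 for activators or inhibitors.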
4MU fluor = qHTS Assay for Spectroscopic Profiling in 4-MU Spectral Region. max dye-equivalent concentration, M. hit rate 11% among 59,000. compound autofluorescence, 340/450 nm, 4-MU equivalents; active compounds read high; in the data active = max dye-equivalent concentration above about 10 nM; inconclusive = mostly about 1.1 nM to 9.6 nM
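Compounds in 100 mM Tris, pH 8.0, sat 15 min at room temperature before fluorescence was read at 340 nm excitation/450 nm emission; a per-plate six-point 4-MU standard curve converted signals to dye-equivalent concentration at each compound concentration.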
HSD17B inh = qHTS Assay for Inhibitors of HSD17B4, hydroxysteroid (17-beta) dehydrogenase 4. recombinant HSD17B10, NADH fluorescence kinetic. Potency, µM (titrated, usually from 57.1 µM), for the others: top-dose activity change, negative = inhibition, actives largely listed as inhibitors. hit rate 7.6% among 75,000. AID 893, 2007;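 also: the protocol describes HADH2 (HSD17B10) and not the HSD17B4 of the title; potency is read from the fitted curve at half-maximal effect; % is scaled to controls: 0 for no effect and ±100 for the full control effect; nearly all actives have a fitted effect of over 70% in size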
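His-tagged E. coli-expressed HADH2 at 20 nM in 100 mM Tris-HCl pH 9.0 with 0.01 % Tween-20, preincubated 15 min with compound at room temperature. Reaction with 1 mM NAD+ and 90 uM beta-hydroxybutyryl coenzyme A; NADH fluorescence (360/450 nm) read kinetically over 4 min, last minus first point.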
AID923 = qHTS Assay for Allosteric/Competitive Inhibitors of Caspase-1: Spectroscopic Profiling in AFC Spectral Region. compound fluorescence, AFC spectral region (405/520 nm). Potency, µM (highest dose often 57.5 µM), for the others: top-dose fluorescence increase, hits mostly activators. hit rate 1.1% among 75,000. AID 923, 2007; also: potency is read from the fitted curve at half-maximal effect; 0% is about no effect
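Titrations up to 57 uM read every 20 sec for 3 min (405/520 nm) with 50 nM caspase 1 and 5 uM Ac-WEHD-AFC, pH 7.5 HEPES buffer. Fluorescence-vs-time intercept gave baseline, scaled against on-plate AFC standard.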
HADH2 inh = qHTS Assay for Inhibitors of HADH2 (Hydroxyacyl-Coenzyme A Dehydrogenase, Type II); AID 886, 2007; hit rate 3.4% among 73,000; 3-hydroxyacyl-CoA dehydrogenase type-2 (Homo sapiens), Q99714; Potency, µM (top dose mostly 57.1 µM), for the others: at the highest dose activity change, negative = inhibition, actives largely listed as inhibitors; recombinant HADH2, NADH fluorescence, beta-hydroxybutyryl-CoA; also: potency is read from the fitted curve at half-maximal effect; % is scaled to controls: 0 for no effect and ±100 for the full control effect; nearly all actives have a fitted effect of over 60% in size
Target sequence (Q99714 whole entry, looked up, one chain of several): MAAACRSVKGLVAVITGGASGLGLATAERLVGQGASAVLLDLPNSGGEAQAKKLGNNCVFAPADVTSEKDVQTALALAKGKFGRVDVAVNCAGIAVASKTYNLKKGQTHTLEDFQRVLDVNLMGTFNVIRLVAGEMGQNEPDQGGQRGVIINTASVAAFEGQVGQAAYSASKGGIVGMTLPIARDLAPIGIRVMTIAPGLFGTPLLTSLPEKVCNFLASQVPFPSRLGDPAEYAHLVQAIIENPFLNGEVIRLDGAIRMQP
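E. coli-expressed His-tagged HADH2 tested at 20 nM in alkaline Tris buffer (pH 9.0); oxidation of 90 uM beta-hydroxybutyryl-CoA with 1 mM NAD+ tracked fluorimetrically for 4 min.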
A350 fluor = qHTS Assay for Spectroscopic Profiling in A350 Spectral Region; Compound autofluorescence, 340/450 nm, Alexa 350 dye-equivalents; active compounds read high; AID 590, 2007; hit rate 11% among 59,000; max dye-equivalent concentration, M; in the data active = max dye-equivalent concentration above about 10 nM; inconclusive = mostly about 1.1 nM to 9.6 nM
* marks the source's active call; other numbers are inactive results; i = inactive; ? = inconclusive; · = no result given; [ ] = dose if it differs, or a comment. Shown are actives, neighbours in structure and some others; about 14% of the full set was active somewhere. Unless noted, calls follow the shape of the dose curve; as a rule, active = well fitted curve in the direction sought with a large enough effect; inconclusive = small, poorly fitted or top-dose-only effect, or another doubt; inactive = no such curve, though single readings can be large; an effect the other way counts as inactive or inconclusive.

SMILES	CRE Fsk mod	4MU fluor	HSD17B inh	AID923	HADH2 inh	A350 fluor
COc1ccc(OC)c(NC(=O)c2cc3sccc3n2C)c1	11%	?	2%	2%	-26%	?
CCOc1ccc2nc(SCC(=O)N3CCCCCC3)c(C#N)cc2c1	19%	2.4e-08M*	16µM*	12%	11%	2.2e-08M*
CC(C)[C@@H](CC(=O)N[C@@H]1CCNC[C@H]1C(=O)N[C@H](CC(=O)N[C@@H](CCC(=O)O)CC(=O)O)Cc1c[nH]c2ccccc12)NC(=O)C[C@H](Cc1c[nH]c2ccccc12)NC(=O)[C@@H]1CNCC[C@H]1N	-23%	·	·	·	-18%	·
O=c1cc(CO)occ1O	?	i	-1%	-1%	-18%	i
O=c1[nH]ccc2c(O)cccc12	-9%	5.3e-08M*	25µM*	0%	32µM*	5.1e-08M*
Cc1ccccc1C#N	-3%	·	-2%	-4%	0%	·
COc1cc(C2c3cc4c(cc3C(O)[C@H]3COC(=O)C23)OCO4)cc(OC)c1OC (some centres undefined)	·	·	-1%	-1%	·	·
CCCCn1c(CN2CCOCC2)nc2c1c(=O)n(C)c(=O)n2C	8%	·	25µM*	6%	-15%	·
Cc1cccc(-c2nnc3n2N=C(c2ccc(Br)cc2)CS3)c1	·	i	·	·	·	i
Nc1nc(-c2ccc(Br)s2)c(Br)s1	-1%	i	-12%	-1%	25µM*	i
NC(=O)c1c(NC(=O)CSc2nnc(-c3ccco3)n2-c2ccccc2)sc2c1CCC2	?	i	25µM*	0%	-30%	i
Brc1ccccc1-c1nnc(CSc2nncn2-c2ccccc2)o1	-4%	i	-11%	-1%	1%	i
c1csc(Cn2c(-c3cccs3)nc3ccccc32)c1	14%	i	25µM*	2%	20µM*	i
C=CCOC(=O)C(C(C)=O)C(NC(=O)OC)c1ccc(F)cc1 (centres undefined)	·	·	5%[11.4 µM]	1%[11.5 µM]	-8%[11.4 µM]	·
O=C(c1cccc(F)c1)N1CCC2(CCCN(Cc3cc(C(F)(F)F)cc(C(F)(F)F)c3)C2)CC1	-8%	i	-3%	3%	-6%	i
COc1ccc(C)cc1NC(=O)CSc1nnc(COc2ccc(Cl)cc2)n1Cc1ccco1	?	i	-13%	0%	-5%	i
Cn1c(SCC(=O)NCc2ccc3c(c2)OCO3)nnc1-c1cc2ccccc2cc1O	-17%	?	?	1%	-5%	?
O=S(=O)(O)c1cc(O)c2c(N=Cc3ccccc3O)cc(S(=O)(=O)O)cc2c1	?	1e-07M*	4µM*	2%[11.5 µM]	2µM*	1.2e-07M*
O=S(=O)(c1ccc2c(c1)nc1n2CCC1)N1CCOCC1	-3%	2.9e-08M*	1%	1%	-1%	1.1e-08M*
Cc1nc(NCCO)c2nc(-c3ccccc3)n(CC3CCN(C)CC3)c2n1	?	·	25µM*	2%	?	·
COc1ccc(CN(Cc2cc3ccc(C)cc3[nH]c2=O)Cc2nnnn2C2CCCC2)cc1	?	i	?	-1%	-5%	i
CCC(=O)Nc1ccc2nc(C)n(CC(=O)Nc3ccccc3)c(=O)c2c1	-2%	4.4e-08M*	?	1%	-1%	5.2e-08M*
CNc1cc(-c2ccccc2CN(C)C)ncn1	2%	i	25µM*	-2%	16%	i
CC1N=C2c3ccccc3N=C(SCc3cc(=O)n4ccccc4n3)N2C1=O (centres undefined)	13µM*	2.2e-08M*	-17%	2%	1%	2e-08M*
C=CC[C@@H]1C=C[C@@H](O/N=C\[C@@H](OC)[C@H](C)/C=C\CC(=O)OC)[C@@H](CO)O1	·	·	2%[11.4 µM]	1%[11.5 µM]	8%[11.4 µM]	·
